# Data: ChEMBL document CHEMBL3988442, “University of Dundee, Small-Polar-MMV Screening Library” (2021)
# The campaign covered roughly 66,000 compounds. About 960 (1.5%) showed an effect of 50% or more. The full list was thinned out, with strong results kept by preference.
# System: Trypanosoma brucei
# Test: Trypanosoma brucei 72 hour study
# Assay type: functional, organism-based
# Design: scale not given: in the data most compounds retested in dose-response had high values
SMILES,"Percent Effect (30 µM, 30.03 µM) [%]","Percent Effect (30.3 µM, […]) [%]"
O=C(O)C(F)(F)F.O=C(O)C(F)(F)F.O=C([C@H]1C[C@H]2OCC[C@H]2N(Cc2cccnc2)C1)N1CCCCO1,,-300.7
Cl.Cl.NCC1[C@H]2CN(CCc3ccccc3)C[C@@H]12 (stereo partly specified),,0.5802
O=C(Cc1ccccc1)N1CCC2(CCN2Cc2ccc(F)cc2)C1.O=C(O)C(F)(F)F (stereo unspecified),,10.12
COCCN1CCN(c2ccc(C)nn2)Cc2ccc(C)nc21.O=C(O)C(F)(F)F.O=C(O)C(F)(F)F,,6.262
c1cnc(N2CCCC3(CCN(Cc4cccs4)C3)C2)nc1 (stereo unspecified),,-58.76
Cc1cccc(CN2CC[C@H]3OCC[C@@]3(C(=O)N3CCCO3)C2)n1.O=C(O)C(F)(F)F.O=C(O)C(F)(F)F,,-52.48
CN(C)CCN1CCN(Cc2cccs2)Cc2cccnc21.O=C(O)C(F)(F)F.O=C(O)C(F)(F)F.O=C(O)C(F)(F)F,,-59.56
CCO[C@@H]1CC[C@H]2[C@H]1OCCN2CC1CCC1.O=C(O)C(F)(F)F,-19.35,
Cc1cc(N2CCC(NC(C)Cc3ccsc3)CC2)nc(C)n1 (stereo unspecified),18.53,
CC(C)CN1CCC2(C1)CN(c1ncccn1)C2.O=C(O)C(F)(F)F,-1.682,
COc1ncccc1CN1C[C@H]2CCN(c3ncccn3)C[C@H]2C1.O=C(O)C(F)(F)F,,-7.481
CN(C)Cc1cncc2c1CCN(C1CCOCC1)C2.Cl.Cl.Cl,,-35.22
CC(C)N(C)Cc1cncc2c1CCN(CC(=O)N(C)C)C2.Cl.Cl.Cl,,7.599
O=C(O)C(F)(F)F.O=C(O)C(F)(F)F.c1cc(COC[C@]23COC[C@H]2CN(Cc2ccsc2)C3)ccn1,16.71,
COCCN1CCN(c2cccc(C)n2)Cc2ccc(C)nc21.O=C(O)C(F)(F)F.O=C(O)C(F)(F)F,,60.56
COc1cc(C2SCC(=O)Nc3n[nH]cc32)cc(OC)c1O (stereo unspecified),53.45,
COC(=O)c1ccc(C2SCC(=O)Nc3c2cnn3C2CCCC2)cc1 (stereo unspecified),9.206,
Cc1ccc2c(c1)C(NC(C)C)CC21CCNCC1.Cl (stereo unspecified),,-30.38
Cn1ccc2c(C(=O)NC3CN4CCC3CC4)cccc21 (stereo unspecified),-26.79,
O=C(O)C1CC2(CCN(c3nccc4ccccc34)CC2)CN1 (stereo unspecified),23.73,
COc1cc(C2SCC(=O)Nc3ccsc32)cc(OC)c1O (stereo unspecified),23.79,

SMILES,"Percent Effect (30 µM, 30.03 µM) [%]","Percent Effect (30.3 µM, […]) [%]"
O=C(NCc1ccccn1)[C@]12COC[C@H]1CN(Cc1ccsc1)C2.O=C(O)C(F)(F)F.O=C(O)C(F)(F)F,,-46.8
COCCN1CCC12CCN(C(=O)c1ccc(C)nc1)C2.O=C(O)C(F)(F)F (stereo unspecified),,8.313
Cc1cc(N2CCC(NC(C)Cc3ccsc3)CC2)nc(N)n1 (stereo unspecified),101,
Cc1cccc(-c2ncc(CNC(C)Cc3ncccc3C)cn2)c1 (stereo unspecified),,-134.7
CCC1CNCc2cc3c(C)ccc(C)c3nc2O1 (stereo unspecified),,58.28
O=C(C[C@@H]1COC[C@H]2CN(Cc3cccnc3)C[C@@H]12)NCC1CC1.O=C(O)C(F)(F)F.O=C(O)C(F)(F)F,,-16.86
Cc1nc(CN2CCO[C@@H]3CC(COc4ccccn4)C[C@H]32)cs1.O=C(O)C(F)(F)F.O=C(O)C(F)(F)F (stereo partly specified),,-42.66
COc1ccc(OC)c(C2SCC(=O)Nc3n[nH]cc32)c1 (stereo unspecified),38.65,
COc1cc(C2SCC(=O)Nc3[nH]ncc32)c(OC)c2c1OCO2 (stereo unspecified),,5.203
c1cnc(N2CCCC3(CCN(Cc4ccsc4)C3)C2)nc1 (stereo unspecified),44.57,
Cn1ncc2c(NC3CN4CCC3CC4)nc(-c3ccncc3)nc21 (stereo unspecified),,99.69
O=C(O)C(F)(F)F.O=C(O)C(F)(F)F.c1cc(COC[C@]23COC[C@H]2CN(CC2CCC2)C3)ccn1,51.43,
Cc1noc(C)c1CN1C[C@@H]2COC[C@@H](C(=O)N3CCCO3)[C@@H]2C1,,79.91
Cc1noc(C)c1CN1CC[C@H]2OCC[C@@]2(C(=O)N2CCCC2)C1.O=C(O)C(F)(F)F,-22.78,
Fc1cccc(CN2CCC3(CCN3c3ncccn3)C2)c1.O=C(O)C(F)(F)F (stereo unspecified),,-29.27
CN1CC2(CCNCC2)CC1C(=O)NCCCNc1cccnc1 (stereo unspecified),,-6.231
COCc1cncc2c1CCN(Cc1cccs1)C2.O=C(O)C(F)(F)F.O=C(O)C(F)(F)F,,-85.33
Cc1cccc(CN2C[C@@H]3COC[C@H](NS(C)(=O)=O)[C@@H]3C2)n1.O=C(O)C(F)(F)F.O=C(O)C(F)(F)F,,-15.48
COc1ccccc1C1SCC(=O)Nc2n[nH]cc21 (stereo unspecified),40.76,
OCC1N(Cc2ccco2)[C@H]2CC[C@]1(O)CC2 (stereo partly specified),,-9.73
